Screening data deposited in PubChem by National Center for Advancing Translational Sciences (NCATS).
A selection: hits, their analogues and other compounds. The true share with any hit is near 3.5%.
LmPK inhibitor = qHTS Assay for Inhibitors of Leishmania Mexicana Pyruvate Kinase (LmPK); Q27686; purified LmPK, Kinase-Glo ATP luminescence, 1 h; Potency, µM (titrated, usually from 57.5 µM), inactives show at the highest dose activity change, negative = inhibition, most hits filed as inhibitors; 0.37% of 290,000 active; also: potency is read from the fitted curve at half-maximal effect; % is scaled to controls: 0 for no effect and ±100 for the full control effect
Target sequence (Q27686 whole entry, looked up): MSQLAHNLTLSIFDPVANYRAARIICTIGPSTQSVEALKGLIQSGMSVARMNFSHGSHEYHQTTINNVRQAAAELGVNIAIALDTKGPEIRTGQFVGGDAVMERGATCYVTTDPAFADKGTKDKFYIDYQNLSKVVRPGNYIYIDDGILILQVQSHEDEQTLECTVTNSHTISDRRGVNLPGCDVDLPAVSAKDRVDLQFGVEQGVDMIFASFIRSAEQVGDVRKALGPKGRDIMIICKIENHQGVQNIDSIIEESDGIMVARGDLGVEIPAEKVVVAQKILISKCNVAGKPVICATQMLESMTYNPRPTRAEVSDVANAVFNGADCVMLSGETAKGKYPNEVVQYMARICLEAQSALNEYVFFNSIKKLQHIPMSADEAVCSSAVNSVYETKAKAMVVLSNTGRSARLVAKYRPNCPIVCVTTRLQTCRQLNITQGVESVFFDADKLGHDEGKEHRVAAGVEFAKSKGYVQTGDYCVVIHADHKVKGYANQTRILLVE
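qHTS format; LmPK 0.1 nM; substrates PEP 0.5 mM and ADP 0.1 mM. One-hour room-temperature incubation, then coupled luciferase luminescence; 0.5 nM enzyme wells mark activation.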
TbPYK inhibitor = qHTS of Trypanosoma Brucei Inhibitors; Potency, µM (series often up to 76.8 µM), without a hit: at the top dose activity, negative = inhibition, actives largely listed as inhibitors; pyruvate kinase (Trypanosoma brucei), Q57TT1; 0.12% of 410,000 active; TbPYK enzyme, Kinase-Glo Plus ATP luminescence, 45 min; also: potency is read from the fitted curve at half-maximal effect; % is scaled to controls: 0 for no effect and ±100 for the full control effect; nearly all actives have a fitted effect of over 50% in size
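Readout: single end-point luminescence (Kinase-Glo Plus, 10 min). Reaction conditions were TbPYK/substrate plus 130 uM ADP, 45 min at RT, pH 7.2 TEA buffer. No-enzyme wells served as controls, and data were normalized before concentration-response fitting.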
Giardia FBPA inh = qHTS Assay for Inhibitors of Fructose-1,6-bisphosphate Aldolase from Giardia Lamblia; purified Giardia FBPA; A8B2U2; Potency, µM (series often up to 59.6 µM), for inactives: at the highest dose activity, negative = inhibition, hits mostly inhibitors; AID 2451, 2010; 0.71% of 290,000 active; also: potency is read from the fitted curve at half-maximal effect; % is scaled to controls: 0 for no effect and ±100 for the full control effect; nearly all actives have a fitted effect of over 55% in size
Target sequence (A8B2U2 whole entry, looked up): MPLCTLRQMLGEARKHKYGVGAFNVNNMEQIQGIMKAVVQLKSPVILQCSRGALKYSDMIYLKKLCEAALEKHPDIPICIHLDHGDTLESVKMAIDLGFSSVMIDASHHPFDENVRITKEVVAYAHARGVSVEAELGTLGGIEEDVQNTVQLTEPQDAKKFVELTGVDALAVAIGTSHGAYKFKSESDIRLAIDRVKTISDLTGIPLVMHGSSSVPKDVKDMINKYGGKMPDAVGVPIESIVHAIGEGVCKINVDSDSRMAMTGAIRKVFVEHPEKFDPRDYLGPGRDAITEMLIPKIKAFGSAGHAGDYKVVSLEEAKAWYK
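Giardia FBPA (40 nM reagent) was preincubated 10 min at RT with compound (up to 57.5 uM final), then substrate plus GAPDH/TPI/NAD/arsenate coupling system with diaphorase/resazurin was added; resorufin fluorescence (525/598 nm) was read after 20 min.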
RE007 growth inh = qHTS Assay for Inhibitors of the HIV-1 protein Vpr | Potency, µM (top dose mostly 92.2 µM), for the others: at the top dose activity change, negative = less growth, most hits filed as inhibitors | S. pombe RE007 Vpr strain, BacTiter-Glo ATP luminescence, 24 h | 0.21% of 360,000 active; active = well fitted falling curve with a large enough effect; inconclusive = small, poorly fitted or top-dose-only effect; inactive = no such curve, though single readings can be large or run the other way; also: potency is read from the fitted curve at half-maximal effect; % is scaled to controls: 0 for no effect and ±100 for the full control effect; nearly all actives have a fitted effect of over 50% in size
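Fission yeast strain RE007, carrying one chromosomally integrated HIV-1 vpr copy, was seeded at OD 0.01 in PMG+AL medium with 23 nL pinned compound. After 24 h at 30 °C and 99% humidity, viability was read by BacTiter-Glo luminescence.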
Sm TGR block = qHTS Assay for the Inhibitors of Schistosoma Mansoni Peroxiredoxins; Schistosoma mansoni thioredoxin glutathione reductase (TGR), Q962Y6; purified TGR, DTNB reduction, TNB absorbance 405 nm; Potency, µM (top dose mostly 114 µM), without a hit: at the top dose activity change, negative = inhibition, hits mostly inhibitors; 3% of 360,000 active; also: potency is read from the fitted curve at half-maximal effect; % is scaled to controls: 0 for no effect and ±100 for the full control effect; nearly all actives have a fitted effect of over 60% in size
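TGR 20 nM + NADPH 100 uM (dispensed conc.), cpd preinc 15 min RT; start with NADPH (500 uM addition) then DTNB (15 mM addition). Kinetic TNB absorbance, 405 nm filter. Four-parameter Hill fit across titration.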
NS1 inh = qHTS Assay for Inhibitors of Influenza NS1 Protein Function; 0.4% of 270,000 active; Potency, µM (doses to about 46.1 µM), for the others: at the top dose activity, positive = more growth; calls by dose curve; also: potency is read from the fitted curve at half-maximal effect; actives are rising curves; nearly all actives have a fitted effect of over 50% in size
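A cell-based growth assay was used: compounds that relieve NS1-induced slow growth of budding yeast raise OD600. Assay medium was yeast nitrogen base with ammonium sulphate and -URA supplement, pH 6.0, with 2% galactose.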
LmPK confirm = Confirmation Assay for Inhibitors of Leishmania Mexicana Pyruvate Kinase (LmPK); shares compounds with LmPK inhibitor; purified LmPK, Kinase-Glo ATP luminescence, 1 h; Potency, µM (top dose mostly 57.5 µM), inactives show at the highest dose activity change, negative = inhibition, usual class: inhibitors; 40% of 150 active;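 active = compounds giving a full or partial concentration-response curve, as inhibitors or activators; inconclusive = weak, top-dose-only or unclear curve responses; inactive = no response at any tested dose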
* marks the source's active call; other numbers are inactive results; ? = inconclusive; nt = not tested or not shown; [ ] = dose if it differs, or a comment. Unless noted, calls follow the shape of the dose curve; as a rule, active = well fitted curve in the direction sought with a large enough effect; inconclusive = small, poorly fitted or top-dose-only effect, or another doubt; inactive = no such curve, though single readings can be large; an effect the other way counts as inactive or inconclusive.

SMILES	LmPK inhibitor	TbPYK inhibitor	Giardia FBPA inh	RE007 growth inh	Sm TGR block	NS1 inh	LmPK confirm
COc1cc(Cl)c(C)cc1NC(=O)COC(=O)c1cc[n+]([O-])cc1	2.8µM*	2%	0%	19%	-1%	nt	3%
COCC(=O)Nc1c(C(=O)Nc2ccc(C)cc2)oc2ccccc12	nt	-8%	nt	nt	-2%	nt	nt
COc1cccc(/C=N/NC(=O)c2ccoc2C)c1O	7.9µM*	-13%	5%	-13%	11%	-5%	18µM*
Cc1ccc(Cl)cc1N1CCN(S(=O)(=O)c2ccc3c(c2)OCCO3)CC1	0%	-7%	2%	-3%	7%	-4%	9%
CC1(C)CC(CCNC(=O)c2ccco2)CC(C)(C)N1	2%	0%	-8%	2%	-1%	3%	nt
Oc1cccc(/C=N/Nc2ncnc3c2ncn3Cc2ccccc2)c1	0%	-13%	1%	12%	-6%	10%	nt
CCOC(=O)c1ccc(N2C(=O)CC(N3CCN(Cc4ccccc4)CC3)C2=O)cc1 (stereo not drawn)	0%	1%	7%	-24%	-32%	-13%	nt
CCN1C(=O)C2(SC(NC(C)=O)=NN2C(C)=O)c2cc(C)ccc21 (stereo not drawn)	-2%	4%	0%	-6%	5%	4%	2%
COc1ccc(-c2nc3sc(CCNC(=O)c4cc(Cl)ccc4OC)c(C)n3n2)cc1	nt	-3%	nt	nt	4%	nt	nt
O=C(Nc1ccccc1Cl)C(Cl)C(=O)c1ccccc1 (stereo not drawn)	-6%	-18%	-9%	2%	14%	nt	nt
CN(C)c1nc2c(c(N)nn2-c2ccc(Cl)cc2)c(=O)o1	0%	-4%	6%	0%	2%	-6%	5%
COc1cccc(-c2cc(C(=O)Nc3ccc(F)cc3)[nH]n2)c1	nt	1%	nt	nt	6%	nt	nt
CCn1c(C(=O)N2CCC(C(=O)N3CCN(c4cc(C)ccc4C)CC3)CC2)cc2sccc21	nt	-5%	nt	nt	-3%	nt	nt
COc1cc(C2C(C#N)=C(N)Oc3c2ccc2ccccc32)ccc1OCC(=O)Nc1ccc(C)cc1 (stereo not drawn)	-2%	8%	?	5%	4%	?	nt
Brc1ccc(N=Nc2ccc3ccccc3n2)cc1	6.3µM*	?	3%	-1%	11%	-3%	8.2µM*
Cc1ccc(N2C(=O)c3ccccc3C2O)nc1 (stereo not drawn)	7.1µM*	nt	2%	nt	-5%	-1%	18µM*
c1ccc2c(c1)CCN(Cc1nnnn1Cc1ccc3c(c1)OCO3)C2	5%	-3%	-10%	2%	-24%	-51%	nt
Cc1cccc(-n2ccnc2SCC(=O)Nc2cccc3ccccc23)c1	nt	0%	nt	nt	13%	nt	nt
Cc1ccc(C(=O)/C=C/C(=O)c2ccc(C)cc2)cc1	4µM*	?	-1%	-17%	2.2µM*	nt	?
Cn1c(-c2ccc(Br)o2)nc2ccccc21	7.9µM*	?	-11%	?	18µM*	-80%	21µM*
CCS(=O)(=O)c1ccc2oc(SCC(=O)NCCc3ccc(OC)cc3)nc2c1	-3%	5%	-3%	-2%	6%	-5%	nt
COc1cc(/C=N/N2C(C)CCCC2C)cc(OC)c1O (stereo not drawn)	2µM*	-5%	-4%	4%	45µM*	?	?
O=c1c2ccccc2sn1-c1cc(S(=O)(=O)N2CCOCC2)ccc1N1CCCC1	8.9µM*	?	?	6%	?	?	?
CCNc1ncc2nc(-c3ccc(Cl)cc3)c(=O)n(C3CC3)c2n1	nt	-3%	0%	nt	nt	nt	nt
CC(=O)/C=N/Nc1ccccc1	0%	-3%	0%	8%	-30%	6%	nt
SMILES	LmPK inhibitor	TbPYK inhibitor	Giardia FBPA inh	RE007 growth inh	Sm TGR block	NS1 inh	LmPK confirm
CCOc1ccc(C(=O)O/N=C(\N)c2ccccn2)cc1	?	13µM*	11%	?	6%	-33%	6.5µM*
CNS(=O)(=O)c1ccc(OC)c(-c2nnc3c4ccccc4c(C)nn23)c1	7%	-4%	0%	-3%	9%	4%	nt
COc1ccc(CC(=O)Nc2sc3c(c2C(=O)Nc2cccc(C)c2)CCCCC3)cc1	nt	1%	nt	nt	-2%	nt	nt
CCC(C)(C)C(=O)O[C@@H]1C[C@@H](C)C=C2C=C[C@H](C)[C@H](CC[C@@H]3C[C@@H](O)CC(=O)O3)[C@H]21	nt	nt	-11%	nt	nt	nt	nt
COc1ccc(N=Nc2n(C)c3ccccc3[n+]2C)cc1	1.4µM*	nt	?	nt	5µM*	-81%	13µM*
Cc1ccc(CN2CCN(Cc3cnn(-c4ccc(F)cc4)c3)CC2CCO)o1 (stereo not drawn)	0%	-1%	0%	-8%	-19%[57.1 µM]	3%	nt
Cc1ccc(N2CC(NC(=O)c3ccc(S(=O)(=O)N4CCCC4)cc3)CC2=O)cc1C (stereo not drawn)	nt	3%	nt	nt	7%	nt	nt
C=CCC1(C(C)CCC)C(=O)NC(=O)NC1=O (stereo not drawn)	nt	0%[157 µM]	nt	nt	nt	nt	nt
CCOC(=O)c1cc(-c2ccc(F)cc2)n(CCC(=O)Nc2ccccc2OC)c1C	nt	8%[15.4 µM]	nt	nt	-4%	nt	nt
O=C1Nc2c(c(=O)[nH]c(=O)n2-c2ccccc2)C1(NS(=O)(=O)c1ccc(Cl)cc1)C(F)(F)F (stereo not drawn)	nt	1%	nt	nt	1%	nt	nt
COC(=O)CSc1ccc2nnc(-c3ccc(F)cc3)n2n1	2%	-21%	3%	11%	9%	-8%	0%
CC1=CC(C)(C)N(C(=O)c2ccccc2)c2ccc(C)cc21	-1%	2%	2%	nt	0%	-22%	5%
COC(=O)COc1ccc(/C=C2/SC(=O)N(CC(=O)N3CCCC3)C2=O)cc1Br	-5%	0%	5%	-4%	3%	0%	4%
N/C(=N\OC(=O)c1ccccc1)c1ccccn1	4.5µM*	?	1%	?	2%	-1%	8.2µM*
Cc1nn(CC(=O)NCCc2ccc(Cl)cc2)c(=O)c2cc3cc(F)ccc3n12	nt	10%	nt	nt	-1%	nt	nt
CCN(CC)CCNc1oc(-c2ccccc2)nc1S(=O)(=O)c1ccccc1	nt	2%	nt	-18%	nt	nt	nt
COC(=O)c1cc(NC(=O)c2ccc(C)cc2)c(=O)oc1C	-11%	-10%	6%	-1%	-3%	0%	nt
CCn1c(SCC(=O)Nc2sc3c(c2C#N)CCC(C(C)(C)C)C3)nnc1-c1ccco1 (stereo not drawn)	5%	3%	1%	1%	-15%	9%	7%
CN(Cc1cn(C)nc1-c1cccc(Cl)c1)Cc1nccn1C	2%	-8%	0%	8%	1%	0%	-1%
